MCL1 BIM primary = disrupts human MCL1 binding to BIM-BH3 peptide; Q07820; actives 0.68% (n = 320,000); GST-MCL1 / FITC-Bim-BH3 fluorescence polarization; AID 2057; inhibition, % at 10.9 µM;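 active = inhibition above the mean inhibition of all tested compounds plus 3 SD, set per campaign, cut at about 40% in these data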;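 note: 0% = DMSO wells and 100% = unlabeled Bim-BH3 peptide control; higher means more loss of mP so more displacement of Bim peptide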
Target sequence (Q07820 whole entry, looked up): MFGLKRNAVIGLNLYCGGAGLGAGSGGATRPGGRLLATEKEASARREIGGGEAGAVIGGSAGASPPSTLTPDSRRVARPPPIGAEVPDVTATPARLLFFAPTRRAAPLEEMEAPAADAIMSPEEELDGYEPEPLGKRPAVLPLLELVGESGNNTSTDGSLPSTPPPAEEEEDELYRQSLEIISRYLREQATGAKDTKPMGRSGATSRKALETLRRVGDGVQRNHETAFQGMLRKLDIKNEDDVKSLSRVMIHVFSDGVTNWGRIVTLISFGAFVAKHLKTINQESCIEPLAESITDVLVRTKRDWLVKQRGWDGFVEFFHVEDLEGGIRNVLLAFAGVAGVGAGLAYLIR
BCLXL inh = Bcl-xL (human) inhibition. Q07817. GST-Bcl-xL / FITC-Bim BH3 peptide fluorescence polarization. inhibition, % at 10.9 µM. actives 0.7% (n = 320,000). AID 2129;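 active = inhibition above the mean of all tested compounds plus 3 SD, cutoff set per campaign, cut at about 30% in these data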;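 note: 0% = DMSO wells and 100% = unlabeled Bim-BH3 peptide competitor; inhibitors lower millipolarization by displacing the labeled peptide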
MEX-5 binding = C. elegans MEX-5 TCR-2 RNA binding activity; Q9XUB2; MEX-5/FITC-TCR2 RNA binding, fluorescence polarization; stronger effect = lower value; activity score (negative = inhibition of binding), % at 10 µM; actives 0.38% (n = 300,000); AID 1832;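 active = inhibition past about -25% in most replicates, and total fluorescence under double the plate's negative control median, limit read from the data; inconclusive = replicates evenly split on the limit, or fluorescence at least double controls; inactive = too little inhibition in most replicates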;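 note: 0% = DMSO and -100% = 5 µM competing unlabeled TCR2 RNA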
EBV gp42 inh = inhibitors of Epstein-Barr virus glycoprotein 42; AID 1085; Q1HVG2; Fluorescence polarization binding assay, mP read-out; actives 0.42% (n = 220,000); inhibition, % (tested at 21.74 µM); in the data active = inhibition above about 50%
Target sequence (Q1HVG2 whole entry, looked up): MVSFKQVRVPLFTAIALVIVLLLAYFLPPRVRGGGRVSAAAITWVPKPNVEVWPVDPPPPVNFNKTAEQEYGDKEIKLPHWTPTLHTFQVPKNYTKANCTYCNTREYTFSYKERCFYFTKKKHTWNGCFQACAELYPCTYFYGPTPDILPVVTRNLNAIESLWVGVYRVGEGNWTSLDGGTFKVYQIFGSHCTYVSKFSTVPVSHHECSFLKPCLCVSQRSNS
GLD-1 RNA inh = GLD-1-TGE RNA interaction inhibition (C. elegans) | actives 0.44% (n = 320,000) | Q17339 | inhibition, % at 5.96 µM | purified GLD-1 + fluorescein TGE RNA, fluorescence polarization;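 active = percent inhibition above a per-plate cutoff, the plate mean of test compounds plus 3 SD, cut at about 30% in these data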;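 note: 0% = DMSO wells with GLD-1 and probe and 100% = wells lacking GLD-1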
Bcl-xL conf = Bcl-xL (human) inhibition, MCL1 counter-screen confirmation; shares compounds with MCL1 BIM primary; inhibition, % at 10.9 µM; actives 54% (n = 1,700); GST-Bcl-xL / FITC-Bim BH3 peptide FP binding; AID 2166;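 active = inhibition above a cutoff equal to the mean inhibition of all tested compounds plus 3 SD, cut at about 30% in these data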;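 note: 0% = DMSO wells and 100% = unlabeled Bim BH3 control peptide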
MCL1 BIM confirm = MCL1-BIM-BH3 interaction inhibition, confirmation. actives 61% (n = 1,700). inhibition, % at 10.9 µM. AID 2168. GST-MCL1 / FITC-Bim-BH3 fluorescence polarization. shares compounds with MCL1 BIM primary;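 active = inhibition above the average of all tested compounds plus 3 SD, cut at about 40% in these data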;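 note: 0% = DMSO wells and 100% = unlabeled Bim-BH3 control peptide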
Numbers without * were called inactive; ! = not active in a repeat. Rows were chosen to be rich in hits. Some 1.3% of all compounds tested hit in one or more screens of this group.

Results for Cc1noc(C)c1S(=O)(=O)N(CC(=O)NC1CCC(C)CC1)c1ccc(C(C)C)cc1 (stereo unspecified) ?
MCL1 BIM primary: -9; BCLXL inh: 3; MEX-5 binding: 1; GLD-1 RNA inh: 0

How did Cc1ccc(N(CC(=O)NCc2ccco2)C(=O)CNS(=O)(=O)c2ccccc2)c(C)c1 do in these assays?
MCL1 BIM primary: 42*; BCLXL inh: 6; MEX-5 binding: 1; GLD-1 RNA inh: -3; Bcl-xL conf: 3; MCL1 BIM confirm: -15

What do the screens show for `COc1ccc2[nH]c3c(c2c1)CCNC3c1ccc([N+](=O)[O-])o1` (stereo unspecified)?
MCL1 BIM primary: 96*; BCLXL inh: 87*; MEX-5 binding: -50*; GLD-1 RNA inh: 37*; Bcl-xL conf: 79*; MCL1 BIM confirm: 101*

What do the screens show for `O=C(c1nc2ccc(Cl)cn2c1CN1CCC[C@H]1CO)N1CCCCCCC1`?
MCL1 BIM primary: 66*; BCLXL inh: 61*; MEX-5 binding: -23; GLD-1 RNA inh: 26; Bcl-xL conf: 55*; MCL1 BIM confirm: 69*

Results for Cc1cc(=O)oc2c3c(ccc12)OC/C3=N/N ?
MCL1 BIM primary: 9; BCLXL inh: 7; MEX-5 binding: -3; EBV gp42 inh: -17; GLD-1 RNA inh: 1

How did CCOc1ccc(/C=C2\N=C(c3cccs3)OC2=O)cc1OC do in these assays?
MCL1 BIM primary: 1; BCLXL inh: -2; MEX-5 binding: inconclusive; EBV gp42 inh: -142; GLD-1 RNA inh: -1

What do the screens show for `O=C(NCc1ccc(OC(F)(F)F)cc1)c1cccc2c1C(=O)c1ccc(N3CCCCC3)cc1S2(=O)=O`?
GLD-1 RNA inh: 0

Results for COc1ccc(C(=O)Nc2nc3ccccc3[nH]2)cc1OC ?
MCL1 BIM primary: -2; BCLXL inh: -1; MEX-5 binding: -1; EBV gp42 inh: -20; GLD-1 RNA inh: -3

What do the screens show for `O=C1c2cccc3c(O)ccc(c23)C(=O)N1Cc1ccccc1`?
MCL1 BIM primary: active; BCLXL inh: active; MEX-5 binding: inconclusive; EBV gp42 inh: 187*; GLD-1 RNA inh: active; Bcl-xL conf: active; MCL1 BIM confirm: active

What do the screens show for `CC1(OC(=O)C2CCCC2)C(=O)C=C2C=C(c3ccsc3)N(CCc3ccccn3)C=C2C1=O` (stereo unspecified)?
MCL1 BIM primary: 56*; BCLXL inh: 48*; MEX-5 binding: -7; EBV gp42 inh: 9; GLD-1 RNA inh: 37*; Bcl-xL conf: 13; MCL1 BIM confirm: 18

Results for O=C(Oc1coc(CSc2nnc(NC(=O)C3CC3)s2)cc1=O)c1c(F)cccc1F ?
MCL1 BIM primary: 14; BCLXL inh: 3; MEX-5 binding: -2; EBV gp42 inh: 3; GLD-1 RNA inh: 3

What do the screens show for `C[C@H](NS(=O)(=O)OCC(Cl)(Cl)Cl)C1CC1c1ccccc1` (stereo partly specified)?
MCL1 BIM primary: 47*; BCLXL inh: 5; MEX-5 binding: 2; GLD-1 RNA inh: 10; Bcl-xL conf: 15; MCL1 BIM confirm: 61*

Results for CCOC(=O)c1c[nH]c2nc(C)ccc2c1=O ?
MCL1 BIM primary: 85*; BCLXL inh: 78*; MEX-5 binding: -47*; EBV gp42 inh: 46; GLD-1 RNA inh: 61*; Bcl-xL conf: 70*; MCL1 BIM confirm: 89*

How did CCOc1ccc(N2CC(C(=O)NCC(=O)Nc3ccc(F)c(F)c3F)CC2=O)cc1 (stereo unspecified) do in these assays?
MCL1 BIM primary: 3; BCLXL inh: 5; GLD-1 RNA inh: 1

How did CC(C)CCOc1ccc(C(=O)NNC(=O)CNC(=O)c2ccccc2F)cc1 do in these assays?
GLD-1 RNA inh: -2

Results for Cc1ccc2c(c1C)NC(C(=O)O)C1CC=CC21 (stereo unspecified) ?
MCL1 BIM primary: 76*; BCLXL inh: 48*; MEX-5 binding: -1; EBV gp42 inh: 87*!; GLD-1 RNA inh: -1; Bcl-xL conf: 47*; MCL1 BIM confirm: 89*

Results for O=C(CNc1cccc2ccccc12)N/N=C/c1ccc(C(=O)O)cc1 ?
MCL1 BIM primary: 68*; BCLXL inh: 7; MEX-5 binding: -4; EBV gp42 inh: -3; GLD-1 RNA inh: 6; Bcl-xL conf: 13; MCL1 BIM confirm: 52*

Results for CN1CCc2cccc3c2[C@@H]1Cc1ccc(O)c(O)c1-3 ?
MCL1 BIM primary: 71*; BCLXL inh: 49*; EBV gp42 inh: 0; GLD-1 RNA inh: 11; Bcl-xL conf: 13; MCL1 BIM confirm: 29

Results for COc1ccc(N(CC(=O)Nc2ccccc2OC)S(=O)(=O)c2ccc(OC)c(OC)c2)cc1 ?
MCL1 BIM primary: 3; BCLXL inh: 8; MEX-5 binding: -2; GLD-1 RNA inh: 0

How did NCCCC[C@@H](C(=O)N1CCNCC1)n1cc(CN)nn1 do in these assays?
MCL1 BIM primary: 0; BCLXL inh: 5; GLD-1 RNA inh: -2

Results for C=CCN(CC=C)S(=O)(=O)c1ccc2nc(NC(=O)C3CCCO3)sc2c1 (stereo unspecified) ?
MCL1 BIM primary: 5; BCLXL inh: 2; MEX-5 binding: 0; EBV gp42 inh: 0; GLD-1 RNA inh: -1

Results for NS(=O)(=O)c1ccc(N/N=C/c2ccc(O)cc2O)c([N+](=O)[O-])c1 ?
MCL1 BIM primary: 1; BCLXL inh: 9; MEX-5 binding: -4; EBV gp42 inh: 7; GLD-1 RNA inh: 4

Results for Cc1cc(=O)[nH]c(SC(C)C(=O)Nc2cccc3ccccc23)n1 (stereo unspecified) ?
MCL1 BIM primary: -4; BCLXL inh: 4; MEX-5 binding: 3; GLD-1 RNA inh: -1

Results for Nc1c(N(CCC2=CCCCC2)C(=O)Cc2ccc(F)cc2)c(=O)[nH]c(=O)n1Cc1ccccc1 ?
MCL1 BIM primary: -6; BCLXL inh: -4; MEX-5 binding: 1; GLD-1 RNA inh: 3

What do the screens show for `O=c1cc(CN2CCCc3ccccc32)nc2sccn12`?
MCL1 BIM primary: active; BCLXL inh: 199*; MEX-5 binding: inconclusive; EBV gp42 inh: 39; GLD-1 RNA inh: -9; Bcl-xL conf: 134*; MCL1 BIM confirm: 166*

Results for Cc1ccc(C)c(C(=O)C(C)Sc2nc3nn(-c4ccccc4)c(=O)c-3c3n2CCCCC3)c1 (stereo unspecified) ?
MCL1 BIM primary: 2; BCLXL inh: 3; MEX-5 binding: 0; GLD-1 RNA inh: 1

How did CC1(C)CCN2CCC(C)(C)c3c(O)ccc1c32 do in these assays?
MCL1 BIM primary: 170*; BCLXL inh: 141*; MEX-5 binding: -15; GLD-1 RNA inh: 77*; Bcl-xL conf: 29; MCL1 BIM confirm: 25
